Assay results reported in PubChem BioAssay AID901 (National Center for Advancing Translational Sciences (NCATS), 2007).
In all, about 120,000 compounds went through this assay and fewer than 10 were called active. Roughly 4% stayed inconclusive and do not appear here. The call rests on the fitted dose curve; in most records, active means well fitted curve in the direction sought with a large enough effect in the signal ratio (not every such curve was filed as active); inconclusive means small, poorly fitted or top-dose-only effect, or a change in a side signal; inactive means no such curve, though single readings can be large or run the other way; the % refers to the signal ratio. A selection follows.

biological target: Inositol monophosphatase 1 (Rattus norvegicus) (UniProt P97697); assay: qHTS Assay for Identifying the Cell-Membrane Permeable IMPase Inhibitors; conditions: CHO-M1 cells, HTRF TR-FRET ratio; series mostly up to 46.1 µM;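 further: higher means more IMPase inhibition seen as more IP1 and lower FRET ratio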
Sequence (P97697 whole entry, looked up): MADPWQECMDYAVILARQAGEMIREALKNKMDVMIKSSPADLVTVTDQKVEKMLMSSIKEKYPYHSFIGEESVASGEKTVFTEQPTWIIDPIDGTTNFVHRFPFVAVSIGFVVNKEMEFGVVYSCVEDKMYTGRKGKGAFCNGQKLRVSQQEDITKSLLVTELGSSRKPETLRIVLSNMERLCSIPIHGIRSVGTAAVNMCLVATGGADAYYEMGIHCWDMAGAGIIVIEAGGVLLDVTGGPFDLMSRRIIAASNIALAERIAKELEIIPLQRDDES
Excerpt: NCGC IMPase Assay Overview
Lithium has been widely used for the treatment of bipolar disorder. But lithium has a narrow therapeutic index and it can cause side effects such as thirst, weight gain, tremor, polyuria and memory problems. Although the mechanism for lithium action in treatment of bipolar disorder is still not fully understood, inhibition of inositol monophosphatase (IMPase) and the subsequent depletion of the inositol pool in living cells have been implicated as the primary therapeutic benefit of lithium therapy. Therefore, a selective IMPase inhibitor with reduced side effects might be a good drug candidate to replace lithium for the treatment of bipolar disorder. Several IMPase inhibitors have been discovered previously. However, they are not suitable for therapeutic use because of their poor cell membrane penetrability or oral bioavailability; the development of new cell-permeable IMPase inhibitors is needed.
IMPase catalyzes the hydrolysis of inositol-1-phosphate (IP1) to release free inositol. Binding of an agonist to a Gq coupled GPCR results in the activation of PLC, which hydrolyzes the PIP2 to form inositol-1,4,5-trisphosphate (IP3) and diacyl glycerol (DAG). While DAG activates protein kinase C (PKC), IP3 triggers the elevation of intracellular free Ca2+. The IP3 is very rapidly inactivated by hydrolysis to IP2, IP1 and then inositol by a series of enzymes including IMPase. Free inositols are used for synthesis of PI and thus start another inositol cycle.
To identify new cell-permeable IMPase inhibitors, we developed a cell-based IMPase assay in which the cytosolic IP1 is measured by a time-resolved fluorescence resonance energy transfer (TR-FRET) assay. In this assay, an IP1 specific antibody is used to detect the labeled IP1 tracer. When the cell lysate contains the elevated IP1 due to the inhibition of IMPase, the TR-FRET between the labeled antibody and IP1 tracer is disrupted resulting in a reduction in the total signal. Since the TR-FRET is used, this cell-based assay is a homogenous assay without cell wash and medium change that is suitable for assay miniaturization and HTS.
NCGC IMPase Assay Protocol Summary
A Chinese hamster ovary (CHO) cell line stably expressing the M1 receptor (CHO-M1) was obtained from ATCC and maintained in F-12 Kaighn's media (Invitrogen, Carlsbad, CA, 21127) supplemented with 10 % FBS, 100 units/ml penicillin, 100 ug/ml streptomycin and 250 ug/ml geneticin at 37C, 5% CO2 in a humidified atmosphere. Before the assay, aliquots of cells were frozen and stored at -135C. The assay was performed in 1536-well format. Data are reported for both the ratio of the two emission wavelengths, and also for the component 'donor' channel, Em2=620. […] AC50 values were determined from concentration-response data modeled with the standard Hill equation.
IMPase 1536-well assay protocol:
(1) Plate 4 ul/well (2000 cells) of cell suspension from frozen CHO-M1 Cells in white, tissue culture treated 1536-well plates that are cultured at 37C, 5 % CO2 for 16 to 30 hours.
(2) Add 23 nl/well of compound in DMSO solution. The final titration for each compound was between 0.6 nM and 46 uM.
(3) Add 1 ul of carbachol (50 uM in stimulation buffer containing10mM HEPES, 1mM CaCl2, 0.5 mM MgCl2, 4.2 mM KCl, 146 mM NaCl, 5.5 mM glucose, 50mM LiCl, pH 7.4.
(4) Incubation at 37C, 5 % CO2 for 30 min.
(5) Add 1 ul/well of d2-conjugated IP1 (d2-IP1) and 1 ul/well of Eu+ cryptate conjugated anti-IP1 antibody (Eu+-Ab) prepared in the cell lysis buffer, both from the IP-One kit (Cisbio, MA).
(6) Incubate at room temperature for 10 minutes.
(7) Detect the assay plate (Ex = 320, Em1 =665 and Em2 620) in a ViewLux plate reader.
inositol monophosphatase, IMPase, IMPase inhibitor, lithium, bipolar disorder, IP-One, HTRF, qHTS, NIH roadmap, NCGC
Note: In the gene ID and protein GI references for this assay, rat IMPase is referenced instead of hampster as hamster accession numbers were not available.

outcome, inactive:
O=C(Nc1ccc(O)c(-c2nc3ccccc3o2)c1)c1ccc(-c2cccc(Cl)c2)o1
CC1CCCCN1CC(=O)N1CCCc2c1c(=O)oc1ccc(OCc3ccccc3)cc21 (stereo unspecified)
COc1ccc(C2(Nc3cccc(F)c3)C(=O)c3ccccc3C2=O)cc1
Cc1ccc(C(=O)CSc2nc(-c3ccccc3)nc3c2CCCC3)c(C)c1
CCOc1ccc(S(=O)(=O)N/N=C(\C)c2ccc(Cl)c(Cl)c2Cl)cc1
Cc1ccc(C(=O)CC2(O)C(=O)N(CCc3ccccc3)c3ccc(Br)cc32)cc1 (stereo unspecified)
COc1ccc2oc(-c3cccc(NC(=O)CSc4ccc(Cl)cc4)c3)nc2c1
CCCC(=O)Nc1ccc2oc(-c3ccc(O)c(Br)c3)nc2c1
COc1cccc(C(=O)Nc2ccc3oc(-c4ccc5ccccc5c4)nc3c2)c1
Cc1cccc(C(CC(=O)NCC2(c3ccccc3)CCCC2)c2ccccc2)c1O (stereo unspecified)
Cc1ccc(OCC(=O)Nc2ccccc2Sc2ccc(Cl)cc2)c([N+](=O)[O-])n1
CN(C(=O)CSc1nnc(-c2n[nH]c3ccccc23)o1)c1ccccc1
CC(=O)NC(Cc1ccccc1)C(=O)NC1CCN(c2ncccc2[N+](=O)[O-])CC1 (stereo unspecified)
COc1ccc(/C=C/C(=O)OCC(=O)NCc2cccs2)cc1OC
COc1ccc(S(=O)(=O)Nc2cc3c(C(=O)OC(C)C)c(C)oc3c3ccccc23)cc1
CCOC(=O)c1c(C)oc2ccc(N(C(=O)c3ccncc3)S(=O)(=O)c3ccc(CC)cc3)cc12
CCCCOC(=O)/C(C#N)=C/c1ccc(-c2cccc(C(F)(F)F)c2)o1
CCc1ccccc1NC(=O)CSc1nc(C)c(C(=O)Nc2ccccc2)c(-c2ccc(Cl)cc2)c1C#N
Oc1ccccc1-c1nc(/C=C/c2ccc(F)cc2)no1
COc1ccc(NC(=O)CSC2=Nc3ccccc3C3=NC(CC(=O)NCc4ccccc4OC)C(=O)N23)cc1Cl (stereo unspecified)
COc1ccc(C(C(=O)NC2CCCCC2)N(C(=O)CCl)c2ccccc2Cl)cc1 (stereo unspecified)
COc1ccc(S(=O)(=O)NCCc2cc3ccc(C)c(C)c3[nH]c2=O)cc1
COc1ccc2c(CN3CCN(S(=O)(=O)c4cccs4)CC3)cc(=O)oc2c1
CC(=O)Nc1ccc(NC(=O)CSc2nnc3c4cc(Br)ccc4n(C)c3n2)cc1
CCc1ccccc1NS(=O)(=O)c1ccc2nc(-c3ccccc3)[nH]c2c1
COC(=O)c1ccc(-c2nc3cc(NC(C)=O)ccc3o2)cc1
